# From PubChem BioAssay (EPA / NIEHS)
# Active and inactive are the calls of the source. How the source made its calls: active means hit-call score of the fitted dose curve at least 0.9, where 1 is the maximum; inactive means score below 0.9.
# Experiments:
# Conditions in all cases: mRNA level, 48 h; actives raise or lower the signal
# [1] = read-out: DNA damage-inducible transcript 3 (DDIT3), DDIT3 (gene 1649); experiment: LTEA_HepaRG_DDIT3: Life Technologies and Expression Analysis (LTEA) Assay for DNA damage-inducible transcript 3 (DDIT3) using HepaRG (AID 2283488)
# Procedure, shortened: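 Cells are human HepaRG liver cells treated for 48 h with eight half-log concentrations up to 100 uM in 0.5% DMSO. Transcript levels come from qRT-PCR normalized to three housekeeping genes, with activity fitted in both directions relative to vehicle.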
# [2] = read-out: Pro-epidermal growth factor (Homo sapiens) (UniProt P01133); experiment: LTEA_HepaRG_EGF: Life Technologies and Expression Analysis (LTEA) Assay for Epidermal growth factor (EGF) using HepaRG (AID 2283489)
# Procedure, shortened: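 EGF expression changes in human HepaRG cells are scored by bidirectional fitting relative to 0.5% DMSO controls. Chemicals are tested at eight half-log concentrations up to 100 uM for 48 h in serum-free induction medium.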
# [3] = read-out: Ezrin (EZR), EZR (gene 7430); experiment: LTEA_HepaRG_EZR: Life Technologies and Expression Analysis (LTEA) Assay for Ezrin (EZR) using HepaRG (AID 2283491)
# Procedure, shortened: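 Read-out is EZR transcript level by qRT-PCR, normalized to three housekeeping genes and fitted bidirectionally against the DMSO control. Human HepaRG cells received test chemicals for 48 h at eight half-log concentrations up to 100 uM in 0.5% DMSO.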
# [4] = read-out: Fatty Acid-Binding Protein 1 (FABP1), FABP1 (gene 2168); experiment: LTEA_HepaRG_FABP1: Life Technologies and Expression Analysis (LTEA) Assay for Fatty Acid-Binding Protein 1 (FABP1) using HepaRG (AID 2283494)
# Procedure, shortened: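 FABP1 expression by TaqMan qRT-PCR, normalised to three housekeeping genes, in HepaRG cells after 48 h chemical treatment. Eight-point half-log series topping at 100 uM in 0.5% DMSO, duplicates; gain or loss fitted relative to vehicle.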
# [5] = read-out: Glutamate-cysteine ligase catalytic (GCLC), GCLC (gene 2729); experiment: LTEA_HepaRG_GCLC: Life Technologies and Expression Analysis (LTEA) Assay for Glutamate-cysteine ligase catalytic (GCLC) using HepaRG (AID 2283498)
# Procedure, shortened: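 Expression by TaqMan qRT-PCR, normalized to three housekeeping genes (ACTB, GAPDH, POLR2A), with up- or down-regulation fitted against DMSO. HepaRG cells dosed in duplicate for 48 h with 8 half-log concentrations up to 100 uM, vehicle 0.5% DMSO.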
# [6] = read-out: growth arrest and DNA damage 45 (GADD45G), GADD45G (gene 10912); experiment: LTEA_HepaRG_GADD45G: Life Technologies and Expression Analysis (LTEA) Assay for growth arrest and DNA damage 45 (GADD45G) using HepaRG (AID 2283499)
# Procedure, shortened: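 Human hepatic HepaRG line treated 48 h with chemicals (eight concentrations, half-log steps from 100 uM); transcript induction or repression of GADD45G scored by qRT-PCR versus DMSO vehicle.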
# [7] = read-out: Glutamate-cysteine ligase regulatory (GCLM), GCLM (gene 2730); experiment: LTEA_HepaRG_GCLM: Life Technologies and Expression Analysis (LTEA) Assay for Glutamate-cysteine ligase regulatory (GCLM) using HepaRG (AID 2283500)
# Procedure, shortened: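 Endpoint is GCLM transcript level by qRT-PCR, normalized to three housekeeping genes, after 48 h chemical exposure of human HepaRG cells (0.5% DMSO vehicle, top 100 uM, half-log dilutions). Fitting was bidirectional relative to DMSO.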
# [8] = read-out: Glutathione S-transferase M3 (GSTM3), GSTM3 (gene 2947); experiment: LTEA_HepaRG_GSTM3: Life Technologies and Expression Analysis (LTEA) Assay for Glutathione S-transferase M3 (GSTM3) using HepaRG (AID 2283501)
# Procedure, shortened: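 Changes in GSTM3 expression, an oxidative-stress marker, were scored by bidirectional curve fitting against 0.5% DMSO vehicle. Human HepaRG cultures received chemicals for 48 h in duplicate, highest concentration 100 uM with half-log dilutions.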
# [9] = read-out: Heat shock 70 kDa protein 1 (HSPA1A), gene 3303; experiment: LTEA_HepaRG_HSPA1A: Life Technologies and Expression Analysis (LTEA) Assay for Heat shock 70 kDa protein 1 (HSPA1A) using HepaRG (AID 2283502)
# Procedure, shortened: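 Cells were plated and cultured for 48 h, then switched to serum-free induction medium. Chemicals were added at eight half-log concentrations up to 100 uM for 48 h. RNA was then isolated and HSPA1A measured by qRT-PCR with bidirectional curve fitting against DMSO.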
# [10] = read-out: 3-Hydroxy-3-Methylglutaryl-CoA Synthase 2 (HMGCS2), HMGCS2 (gene 3158); experiment: LTEA_HepaRG_HMGCS2: Life Technologies and Expression Analysis (LTEA) Assay for 3-Hydroxy-3-Methylglutaryl-CoA Synthase 2 (HMGCS2) using HepaRG (AID 2283504)
# Procedure, shortened: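 Expression of HMGCS2 in human HepaRG liver cells is measured by qRT-PCR 48 h after dosing (highest 100 uM, half-log series, 0.5% DMSO). Values come from bidirectional concentration-response fitting with DMSO as baseline.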
# HGF (gene 3082) = experiment: LTEA_HepaRG_HGF: Life Technologies and Expression Analysis (LTEA) Assay for Hepatocyte Growth Facto (HGF) using HepaRG (AID 2283505)
# Procedure, shortened: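 Gain or loss of HGF mRNA in human HepaRG liver cells after 48 h chemical exposure; eight concentrations up to 100 uM with 0.5% DMSO vehicle, quantified by TaqMan qRT-PCR.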
# [11] = read-out: Insulin Like Growth Factor 1 (IGF1), IGF1 (gene 3479); experiment: LTEA_HepaRG_IGF1: Life Technologies and Expression Analysis (LTEA) Assay for Insulin Like Growth Factor 1 (IGF1) using HepaRG (AID 2283506)
# Procedure, shortened: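 Cells are thawed, plated and cultured 48 h, then exposed in duplicate to chemical (highest 100 uM, half-log steps, 0.5% DMSO) for another 48 h. Total RNA is analysed by Fluidigm qRT-PCR for IGF1 expression relative to vehicle.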
# [12] = read-out: Cytochrome P450 3A4 (Homo sapiens) (UniProt P08684); experiment: LTEA_HepaRG_CYP3A4: Life Technologies and Expression Analysis (LTEA) Assay for CYP3A4 using HepaRG (AID 2283487)
# Procedure, shortened: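 HepaRG, 48 h exposure, 8-pt CRC from 100 uM (half-log), 0.5% DMSO, duplicates; serum-free induction medium. Readout: CYP3A4 mRNA, qRT-PCR, ACTB/GAPDH/POLR2A normalization. Bidirectional fit vs DMSO.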
# [13] = read-out: Cytochrome P450 3A7 (Homo sapiens) (UniProt P24462); experiment: LTEA_HepaRG_CYP3A7: Life Technologies and Expression Analysis (LTEA) Assay for CYP3A7 using HepaRG (AID 2283492)
# Procedure, shortened: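 Cells were thawed, plated, cultured 48 h, then treated for a further 48 h with chemicals (eight-point half-log series from 100 uM, 0.5% DMSO). RNA was isolated and CYP3A7 expression quantified by qRT-PCR normalised to ACTB, GAPDH and POLR2A.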
# CYP3A5 (gene 1577) = experiment: LTEA_HepaRG_CYP3A5: Life Technologies and Expression Analysis (LTEA) Assay for CYP3A5 using HepaRG (AID 2283493)
# Procedure, shortened: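 Human HepaRG hepatic cells receive 48 h chemical treatment at eight concentrations (half-log steps from 100 uM) in 0.5% DMSO. Expression of CYP3A5 is quantified by Fluidigm qRT-PCR and normalized to three reference genes.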
# [14] = read-out: Cytochrome P450 4A22 (Homo sapiens) (UniProt Q5TCH4); experiment: LTEA_HepaRG_CYP4A22: Life Technologies and Expression Analysis (LTEA) Assay for Cytochrome P450 4A22 (CYP4A22) using HepaRG (AID 2283495)
# Procedure, shortened: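 Cryopreserved HepaRG cells, plated and cultured 48 h, then switched to serum-free induction medium and treated 48 h (duplicates, up to 100 uM, half-log steps, 0.5% DMSO). Expression change of CYP4A22 was fitted bidirectionally against vehicle.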
# [15] = read-out: Cytochrome P450 7A1 (Homo sapiens) (UniProt P22680); experiment: LTEA_HepaRG_CYP7A1: Life Technologies and Expression Analysis (LTEA) Assay for Cytochrome P450 7A1 (CYP7A1) using HepaRG (AID 2283496)
# Procedure, shortened: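 HepaRG, 48 h exposure, 8-pt half-log series from 100 uM, 0.5% DMSO vehicle, duplicates. Readout: TaqMan qRT-PCR mRNA vs three housekeeping genes; bidirectional curve fit against DMSO baseline.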
# [16] = read-out: Glutathione S-Transferase (GSTA2), GSTA2 (gene 2939); experiment: LTEA_HepaRG_GSTA2: Life Technologies and Expression Analysis (LTEA) Assay for Glutathione S-Transferase (GSTA2) using HepaRG (AID 2283497)
# Procedure, shortened: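 GSTA2 transcript levels came from Fluidigm TaqMan qRT-PCR normalized to three housekeeping genes, fitted in both directions against DMSO. HepaRG cultures received chemicals for 48 h in serum-free induction medium (0.5% DMSO), 8 half-log concentrations up to 100 uM, duplicate.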
# [17] = read-out: Hypoxia-inducible factor 1-alpha (Homo sapiens) (UniProt Q16665); experiment: LTEA_HepaRG_HIF1A: Life Technologies and Expression Analysis (LTEA) Assay for Hypoxia-inducible factor 1 (HIF1A) Trancription factor using HepaRG (AID 2283503)
# Procedure, shortened: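 HIF1A transcript level read by qRT-PCR (ACTB, GAPDH, POLR2A normalization) after 48 h chemical exposure of HepaRG cultures. Eight half-log concentrations, top 100 uM, 0.5% DMSO vehicle, duplicates; bidirectional curve fit against DMSO baseline.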
# Chain of Hypoxia-inducible factor 1-alpha (Homo sapiens) (Q16665 whole entry, looked up): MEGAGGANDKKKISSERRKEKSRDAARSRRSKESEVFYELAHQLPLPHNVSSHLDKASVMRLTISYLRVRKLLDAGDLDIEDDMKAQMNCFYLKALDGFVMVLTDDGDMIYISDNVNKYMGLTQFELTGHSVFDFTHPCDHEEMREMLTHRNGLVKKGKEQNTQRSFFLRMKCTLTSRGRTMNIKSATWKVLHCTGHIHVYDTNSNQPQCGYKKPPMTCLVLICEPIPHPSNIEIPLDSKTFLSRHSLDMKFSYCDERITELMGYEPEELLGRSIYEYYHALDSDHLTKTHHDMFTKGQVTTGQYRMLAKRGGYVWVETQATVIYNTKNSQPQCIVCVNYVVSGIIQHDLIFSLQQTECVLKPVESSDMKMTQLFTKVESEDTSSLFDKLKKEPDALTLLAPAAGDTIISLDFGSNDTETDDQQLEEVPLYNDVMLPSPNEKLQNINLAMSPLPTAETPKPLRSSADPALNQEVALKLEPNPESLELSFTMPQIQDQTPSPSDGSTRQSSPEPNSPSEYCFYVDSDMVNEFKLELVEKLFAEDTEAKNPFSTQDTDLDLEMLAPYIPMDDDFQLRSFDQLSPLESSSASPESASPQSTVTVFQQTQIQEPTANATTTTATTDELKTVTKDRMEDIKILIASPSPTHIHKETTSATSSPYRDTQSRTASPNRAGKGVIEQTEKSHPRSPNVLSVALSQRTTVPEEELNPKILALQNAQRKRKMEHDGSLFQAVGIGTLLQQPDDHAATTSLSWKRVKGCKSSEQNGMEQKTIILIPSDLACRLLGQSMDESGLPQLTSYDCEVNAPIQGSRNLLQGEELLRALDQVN
# Chain of Cytochrome P450 3A4 (Homo sapiens) (P08684 whole entry, looked up): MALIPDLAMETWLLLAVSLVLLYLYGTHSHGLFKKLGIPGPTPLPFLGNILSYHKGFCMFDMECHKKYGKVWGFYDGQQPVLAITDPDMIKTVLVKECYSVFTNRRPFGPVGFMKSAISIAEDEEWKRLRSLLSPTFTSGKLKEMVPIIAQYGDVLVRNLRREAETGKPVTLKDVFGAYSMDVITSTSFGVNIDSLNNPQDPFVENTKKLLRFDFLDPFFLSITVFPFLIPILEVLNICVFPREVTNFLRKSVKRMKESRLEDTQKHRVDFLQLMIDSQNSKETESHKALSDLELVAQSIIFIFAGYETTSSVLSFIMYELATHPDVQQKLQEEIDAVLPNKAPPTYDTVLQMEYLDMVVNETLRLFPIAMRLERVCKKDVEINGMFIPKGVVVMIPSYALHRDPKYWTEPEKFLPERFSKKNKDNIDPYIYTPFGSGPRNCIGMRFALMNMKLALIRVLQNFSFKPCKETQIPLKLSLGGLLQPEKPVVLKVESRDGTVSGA
# Chain of Cytochrome P450 3A7 (Homo sapiens) (P24462 whole entry, looked up): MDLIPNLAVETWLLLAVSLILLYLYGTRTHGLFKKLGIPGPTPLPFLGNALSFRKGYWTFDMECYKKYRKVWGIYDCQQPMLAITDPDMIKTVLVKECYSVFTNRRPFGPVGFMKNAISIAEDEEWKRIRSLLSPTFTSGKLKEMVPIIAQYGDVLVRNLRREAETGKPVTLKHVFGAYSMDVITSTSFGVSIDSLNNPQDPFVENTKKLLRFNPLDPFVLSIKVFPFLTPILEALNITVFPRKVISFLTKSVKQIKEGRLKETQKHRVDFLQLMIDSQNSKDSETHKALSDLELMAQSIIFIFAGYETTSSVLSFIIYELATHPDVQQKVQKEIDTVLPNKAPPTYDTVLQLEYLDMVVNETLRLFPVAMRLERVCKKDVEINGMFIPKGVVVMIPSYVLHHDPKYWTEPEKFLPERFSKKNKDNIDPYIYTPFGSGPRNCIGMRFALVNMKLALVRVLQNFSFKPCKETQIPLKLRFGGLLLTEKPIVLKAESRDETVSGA
smiles,measurement,setting,value
COP(=O)(OC)C(O)C(Cl)(Cl)Cl (stereo not given),outcome,[1],inactive
same,outcome,[2],inactive
same,outcome,[3],inactive
same,outcome,[4],inactive
same,outcome,[5],inactive
same,outcome,[6],inactive
same,outcome,[7],inactive
same,outcome,[8],inactive
same,outcome,[9],inactive
same,outcome,[10],inactive
same,outcome,HGF (gene 3082),inactive
same,outcome,[11],inactive
COP(=O)(OC)OC(Br)C(Cl)(Cl)Br (stereo not given),outcome,[12],inactive
same,outcome,[1],inactive
same,outcome,[2],inactive
same,outcome,[3],inactive
same,outcome,[13],inactive
same,outcome,CYP3A5 (gene 1577),inactive
same,outcome,[4],inactive
same,outcome,[14],inactive
same,outcome,[15],inactive
same,outcome,[16],inactive
same,outcome,[5],inactive
same,outcome,[6],inactive
same,outcome,[7],inactive
same,outcome,[8],inactive
same,outcome,[9],inactive
same,outcome,[17],inactive
same,outcome,[10],inactive
same,outcome,HGF (gene 3082),inactive
same,outcome,[11],inactive
CCCSP(=O)(OCC)SCCC,outcome,[1],inactive
same,outcome,[2],inactive
same,outcome,[3],inactive
same,outcome,[13],inactive
same,outcome,CYP3A5 (gene 1577),inactive
same,AC50,[4],15.5 µM (active)
same,outcome,[14],inactive
same,AC50,[15],22.1 µM (active)
same,outcome,[16],inactive
same,outcome,[5],inactive
same,outcome,[6],inactive
same,outcome,[7],inactive
same,outcome,[8],inactive
same,outcome,[9],inactive
same,outcome,[17],inactive
same,outcome,[10],inactive
same,outcome,HGF (gene 3082),inactive
same,AC50,[11],27.7 µM (active)
CCOP(=S)(OCC)Oc1ccc([N+](=O)[O-])cc1,AC50,[12],8.92 µM (active)
same,outcome,[1],inactive
same,outcome,[2],inactive
same,outcome,[3],inactive
same,outcome,CYP3A5 (gene 1577),inactive
same,outcome,[4],inactive
same,outcome,[14],inactive
same,AC50,[15],1.78 µM (active)
same,outcome,[16],inactive
same,outcome,[5],inactive
same,outcome,[6],inactive
same,outcome,[7],inactive
same,outcome,[8],inactive
same,outcome,[9],inactive
same,outcome,[17],inactive
same,outcome,[10],inactive
same,outcome,HGF (gene 3082),inactive
same,outcome,[11],inactive
COc1cccc(C(=O)NN(C(=O)c2cc(C)cc(C)c2)C(C)(C)C)c1C,AC50,[12],1.81 µM (active)
same,outcome,[1],inactive
same,outcome,[2],inactive
same,outcome,[3],inactive
same,outcome,CYP3A5 (gene 1577),inactive
same,outcome,[4],inactive
same,outcome,[14],inactive
same,AC50,[15],2.88 µM (active)
same,outcome,[16],inactive
same,outcome,[5],inactive
same,outcome,[6],inactive
same,outcome,[7],inactive
same,outcome,[8],inactive
same,outcome,[9],inactive
same,outcome,[17],inactive
same,outcome,[10],inactive
same,outcome,HGF (gene 3082),inactive
same,AC50,[11],74.6 µM (active)
